Experimental data as given in PubChem BioAssay (EPA / NIEHS).
Results filed as inconclusive are left out. Activity calls are given as the source filed them. The calls were made as follows, unless noted: active = hit-call score of the fitted dose curve at least 0.9, where 1 is the maximum; inconclusive = response in the unintended direction; inactive = score below 0.9.

How the values were obtained:
[1] = Tanguay_ZF_120hpf_PIG_legacy: (Legacy) Oregon State University Tanguay Lab 120 Hour Post-fertilization zebrafish Assay for Pigmentation Malformation (AID 2283650)
Method in brief: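 Dechorionated Tropical 5D wild-type embryos, one per well from 6 hpf, statically exposed at 28C in the dark until 120 hpf, 0.64% DMSO final. Pigmentation scored present/absent by brightfield microscopy; dead embryos not scored; fitted versus DMSO.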

[2] = Tanguay_ZF_120hpf_CIRC_legacy: (Legacy) Oregon State University Tanguay Lab 120 Hour Post-fertilization zebrafish Assay for Circulatory Malformation (AID 2283651)
Method in brief: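 Tropical 5D wild-type embryos, dechorionated with pronase at 4 hpf, were placed singly in wells at 6 hpf and exposed statically at 28C to 120 hpf (0.64% DMSO final). Circulatory malformation was scored present/absent by brightfield microscopy.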

[3] = Tanguay_ZF_120hpf_SWIM_legacy: (Legacy) Oregon State University Tanguay Lab 120 Hour Post-fertilization zebrafish Assay for Swim Bladder Malformation (AID 2283654);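 also: swim bladder malformation in each larva scored yes or no under brightfield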
Method in brief: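 Dechorionated wild-type Tropical 5D zebrafish embryos, one per well from 6 hpf, were statically exposed at 28C until 120 hpf in 0.64% DMSO. Swim bladder malformation scored as present/absent by brightfield microscopy; not scored in dead larvae.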

[4] = read-out: ABC Transporter (ABCB1), ABCB1 (gene 5243); test: CLD_ABCB1_6hr: CellzDirect (CLD) Gene Expression Assay for ABC Transporter (ABCB1) at 6 hours (AID 2283659);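 also: hits raise ABCB1 transcript above the DMSO vehicle baseline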
Method in brief: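 Primary human hepatocytes (two donor preparations) dosed daily for two days with chemicals at multiple concentrations, 0.2% DMSO vehicle; harvested 6 h post-dose. ABCB1 mRNA induction quantified by qNPA chemiluminescence; gain-of-signal fitted versus DMSO.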

[5] = read-out: sulfotransferase (SULT2A), SULT2A1 (gene 6822); test: CLD_SULT2A_6hr: CellzDirect (CLD) Gene Expression Assay for sulfotransferase (SULT2A) at 6 hours (AID 2283669);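 also: hits raise transcript level above the DMSO vehicle baseline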
Method in brief: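 Primary human hepatocytes from two donor preparations were dosed daily with chemicals or 0.2% DMSO and harvested at 6 h. Transcript induction read by qNPA chemiluminescence, fitted for gain of signal relative to DMSO; morphology-based cytotoxicity annotated.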

[6] = read-out: xenobiotic metabolism (CYP1A1), CYP1A1 (gene 1543); test: CLD_CYP1A1_6hr: CellzDirect (CLD) Gene Expression Assay for xenobiotic metabolism (CYP1A1) at 6 hours (AID 2283661);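 as to AC50: potency for transcript induction above DMSO vehicle baseline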
Method in brief: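 Primary human hepatocytes from two donors, compound versus 0.2% DMSO vehicle. CYP1A1 mRNA measured 6 h after dosing by quantitative nuclease protection assay with chemiluminescent read-out; induction fitted relative to DMSO, cytotoxicity flagged by microscopy.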

[7] = read-out: alkyl and aryl transferase (GSTA2), GSTA2 (gene 2939); test: CLD_GSTA2_6hr: CellzDirect (CLD) Gene Expression Assay for alkyl and aryl transferase (GSTA2) at 6 hours (AID 2283666)
Method in brief: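 Primary human hepatocytes from two donor preparations were dosed daily with fresh compound at multiple concentrations, 0.2% DMSO vehicle. GSTA2 mRNA was measured at 6 hours by qNPA chemiluminescence; induction fitted relative to DMSO, with cytotoxicity flagged morphologically.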

[8] = read-out: organic anion transporter (SLCO1B1), SLCO1B1 (gene 10599); test: CLD_SLCO1B1_6hr: CellzDirect (CLD) Gene Expression Assay for organic anion transporter (SLCO1B1) at 6 hours (AID 2283668);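 also: active means mRNA induction above DMSO baseline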
Method in brief: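 Primary human hepatocytes dosed daily with test chemicals (multiple concentrations) in 0.2% DMSO vehicle; harvested at 6 h. SLCO1B1 mRNA quantified by qNPA chemiluminescence, fitted as gain-of-signal versus DMSO; cytotoxicity from phase-contrast morphology flagged alongside.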

[9] = Tanguay_ZF_120hpf_TR_legacy: (Legacy) Oregon State University Tanguay Lab 120 Hour Post-fertilization zebrafish Assay for Touch Response (AID 2283667)
Method in brief: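 Tropical 5D wild-type zebrafish embryos statically exposed to 120 hpf at 28°C, sealed and dark-covered, 0.64% DMSO final; touch response scored as present/absent by brightfield microscopy at 120 hpf. Trimethyltin chloride 5 uM positive control; dead embryos not scored.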

[10] = Tanguay_ZF_120hpf_NC_legacy: (Legacy) Oregon State University Tanguay Lab 120 Hour Post-fertilization zebrafish Assay for Notochord and Tail Malformation (AID 2283656)
Method in brief: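 Dechorionated 5D zebrafish, 1/well from 6 hpf; static exposure to 120 hpf, 28C, sealed, dark; final DMSO 0.64% v/v. NC scored binary (present/absent); dead embryos not scored. Fit vs DMSO baseline, gain direction.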

[11] = Tanguay_ZF_120hpf_TRUN_legacy: (Legacy) Oregon State University Tanguay Lab 120 Hour Post-fertilization zebrafish Assay for Truncated Body (AID 2283655)
Method in brief: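 Binary presence/absence of truncated body is recorded at 120 hpf by brightfield, with non-mortality endpoints skipped after death. Exposure is static from 6 hpf in sealed dark plates at 28C, using dechorionated wild-type zebrafish, 0.64% DMSO.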

[12] = system: Thyroperoxidase (TPO), gene 54314; test: CCTE_Simmons_AUR_rTPO: CCTE's Amplex UltraRed Assay for Thyroperoxidase (TPO) Inhibition, Simmons Lab (AID 2283662);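 as to AC50: potency for loss of signal meaning inhibition of peroxidase activity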
Method in brief: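 Rat thyroid microsomal TPO + 25 uM AUR in 200 mM K phosphate; cpd 5 nM–87.5 uM [final], 8 conc, 0.5% DMSO; 300 uM H2O2 starts rxn; 37C dark 30 min; endpoint FI 544/590 nm; n=3.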

[13] = CCTE_Simmons_CellTiterGLO_HEK293T: Viability Assessment in CCTE's Assays for Thyroperoxidase (TPO) Inhibition, Simmons Lab (AID 2283665);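 as to AC50: cells exposed to compound for 24 h before readout; actives reduce ATP signal below DMSO vehicle meaning cytotoxicity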
Method in brief: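 HEK293T cells in DMEM with 1% FBS were dosed with 8 concentrations (5 nM–87.5 uM final, 0.5% DMSO) for 24 hr at 37C; ATP content was read by CellTiter-Glo luminescence, loss-of-signal versus DMSO, three biological replicates.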

[14] = read-out: glucuronosyltransferase (UGT1A1), UGT1A1 (gene 54658); test: CLD_UGT1A1_6hr: CellzDirect (CLD) Gene Expression Assay for glucuronosyltransferase (UGT1A1) at 6 hours (AID 2283672)
Method in brief: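 Primary human hepatocytes from two donor preparations, dosed with fresh solutions in 0.2% DMSO, harvested at 6 h. UGT1A1 mRNA measured by qNPA chemiluminescence; induction fitted upward versus DMSO.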

[15] = read-out: solute carrier (SLC22A6), SLC22A6 (gene 9356); test: LTEA_HepaRG_SLC22A6: Life Technologies and Expression Analysis (LTEA) Assay for solute carrier (SLC22A6) using HepaRG (AID 2283653; active = hit-call score of the fitted dose curve at least 0.9, where 1 is the maximum; inactive = score below 0.9); conditions: mRNA level, 48 h; actives raise or lower the signal
Method in brief: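 SLC22A6 transcript was measured by TaqMan qRT-PCR, normalized to three housekeeping genes, after 48 h duplicate exposure of HepaRG cells (100 uM top, half-log steps, 0.5% DMSO); bidirectional fit against vehicle.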

[16] = read-out: solute carrier (SLC10A1), SLC10A1 (gene 6554); test: LTEA_HepaRG_SLC10A1: Life Technologies and Expression Analysis (LTEA) Assay for solute carrier (SLC10A1) using HepaRG (AID 2283657; active = hit-call score of the fitted dose curve at least 0.9, where 1 is the maximum; inactive = score below 0.9); conditions: mRNA level, 48 h; actives raise or lower the signal
Method in brief: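 HepaRG cells (single lot) exposed 48 h in serum-free induction medium, 8-point half-log series from 100 uM top in 0.5% DMSO, duplicate. SLC10A1 mRNA by qRT-PCR normalised to ACTB, GAPDH, POLR2A; bidirectional fit versus DMSO.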

[17] = read-out: matrix metalloproteinase-1 (MMP1), MMP1 (gene 4312); test: LTEA_HepaRG_MMP1: Life Technologies and Expression Analysis (LTEA) Assay for matrix metalloproteinase-1 (MMP1) using HepaRG (AID 2283658; active = hit-call score of the fitted dose curve at least 0.9, where 1 is the maximum; inactive = score below 0.9); conditions: mRNA level, 48 h; actives raise or lower the signal
Method in brief: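 qRT-PCR (TaqMan, Fluidigm arrays) of MMP1 transcript, normalized against three housekeeping genes and fitted in both directions relative to 0.5% DMSO vehicle. Human HepaRG cultures received duplicate 48 h exposures across 8 points, highest 100 uM with half-log steps.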

[18] = read-out: Cytochrome P450 (CYP24A1_1), CYP24A1 (gene 1591); test: LTEA_HepaRG_CYP24A1_1: Life Technologies and Expression Analysis (LTEA) Assay for Cytochrome P450 (CYP24A1_1) using HepaRG (AID 2283671; active = hit-call score of the fitted dose curve at least 0.9, where 1 is the maximum; inactive = score below 0.9); conditions: mRNA level, 48 h; actives raise or lower the signal
Method in brief: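 Differentiated human HepaRG cells in serum-free induction medium, exposed 48 h in duplicate to eight half-log concentrations from 100 uM top, 0.5% DMSO. Transcript measured by TaqMan qRT-PCR, normalised to ACTB, GAPDH, POLR2A; bidirectional fitting versus DMSO.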

[19] = read-out: xenobiotic metabolism (CYP1A2), CYP1A2 (gene 1544); test: CLD_CYP1A2_6hr: CellzDirect (CLD) Gene Expression Assay for xenobiotic metabolism (CYP1A2) at 6 hours (AID 2283663);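 as to AC50: potency is for induction meaning a rise in mRNA above DMSO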
Method in brief: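 Primary human hepatocytes from two donor preparations, dosed daily with multiple concentrations in 0.2% DMSO and harvested at 6 h. CYP1A2 mRNA induction measured by chemiluminescent qNPA, gain of signal fitted against DMSO; cytotoxicity flagged morphologically.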

[20] = read-out: kallikrein-3 (KLK3), KLK3 (gene 354); test: LTEA_HepaRG_KLK3: Life Technologies and Expression Analysis (LTEA) Assay for kallikrein-3 (KLK3) using HepaRG (AID 2283652; active = hit-call score of the fitted dose curve at least 0.9, where 1 is the maximum; inactive = score below 0.9); conditions: mRNA level, 48 h; actives raise or lower the signal
Method in brief: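 Differentiated human HepaRG cells in serum-free induction medium exposed 48 h in duplicate, eight-point half-log series from 100 uM in 0.5% DMSO. KLK3 mRNA by qRT-PCR, normalised to ACTB, GAPDH, POLR2A; bidirectional fit versus DMSO.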

Measured: AC50

CCOC(=O)C(Cl)Cc1cc(-n2nc(C)n(C(F)F)c2=O)c(F)cc1Cl (stereo not given)
inactive: [2] | [3] | [4] | [5]
active: [1] 1.88 µM

Cc1ccc(-c2c(Cl)nc(C#N)n2S(=O)(=O)N(C)C)cc1
active: [6] 0.105 µM | [5] 20 µM
inactive: [1] | [2] | [3] | [4] | [7] | [8]

CCNc1nc(Cl)nc(NC(C)C)n1
inactive: [1] | [2] | [3] | [4] | [7] | [8] | [5]

CCCCOC(=O)c1ccccc1C(=O)OCCCC
inactive: [1] | [2] | [3] | [4] | [8] | [5]

COc1nc(NC(C)C)nc(NC(C)C)n1
inactive: [1] | [2] | [3] | [4] | [7] | [9] | [8] | [5]

N#CC(CCc1ccc(Cl)cc1)(Cn1cncn1)c1ccccc1 (stereo not given)
inactive: [1] | [2] | [3] | [4] | [5]

N#Cc1cc(Br)c(O)c(Br)c1
inactive: [1] | [2] | [3] | [4] | [7] | [8] | [5]

N#Cc1nn(-c2c(Cl)cc(C(F)(F)F)cc2Cl)c(N)c1S(=O)C(F)(F)F (stereo not given)
inactive: [1] | [2] | [3] | [10] | [4] | [7] | [5]

C=CCC1=C(C)C(OC(=O)C2C(C=C(C)C)C2(C)C)CC1=O (stereo not given)
inactive: [1] | [2] | [3] | [11] | [4] | [7] | [8] | [5] | [14]
active: [12] 33.6 µM | [13] 54.1 µM

COP(=S)(OC)Oc1nc(Cl)c(Cl)cc1Cl
active: [12] 4.62 µM | [13] 85.6 µM
inactive: [1] | [2] | [3] | [4] | [8] | [5]

CCCCNC(=O)n1c(NC(=O)OC)nc2ccccc21
active: [1] 27.9 µM
inactive: [2] | [3] | [4] | [12] | [13] | [7] | [8]

O=C(O)c1nc(Cl)ccc1Cl
inactive: [1] | [2] | [3] | [11] | [12] | [7] | [8]

CO/C=C(/C(=O)OC)c1ccccc1Oc1cc(Oc2ccccc2C#N)ncn1
inactive: [1] | [2] | [15] | [3] | [17] | [4] | [7] | [8] | [5] | [18]
active: [16] 78.6 µM

COc1cnc(OC)n2nc(NS(=O)(=O)c3c(OCC(F)F)cccc3C(F)(F)F)nc12
inactive: [1] | [2] | [3] | [4] | [8] | [5]

C=CCC1=C(C)[C@@H](OC(=O)[C@@H]2[C@@H](C=C(C)C)C2(C)C)CC1=O
inactive: [1] | [2] | [3] | [4] | [7] | [8]
active: [12] 54 µM | [13] 42.5 µM | [5] 20 µM

CCCC1COC(Cn2cncn2)(c2ccc(Cl)cc2Cl)O1 (stereo not given)
inactive: [1] | [2] | [3] | [4] | [12] | [5] | [14]
active: [19] 3.01 µM | [13] 79.7 µM

Oc1ccccc1-c1ccccc1
inactive: [1] | [2] | [3] | [4] | [7] | [8]
active: [12] 35.2 µM | [13] 97.1 µM

COC(=O)c1ccccc1C(=O)OC
inactive: [1] | [2] | [3] | [11] | [4] | [19] | [9] | [8]

O=C(O)COc1nc(Cl)c(Cl)cc1Cl
inactive: [1] | [2] | [3] | [4] | [7] | [5]

COP(N)(=O)SC (stereo not given)
inactive: [1] | [2] | [3] | [6] | [7] | [8] | [5]
active: [12] 30.6 µM

COC(=O)C(C)Oc1ccc(Oc2ccc(Cl)cc2Cl)cc1 (stereo not given)
inactive: [1] | [2] | [3] | [4] | [7] | [8] | [5]

CCCCNC(=O)OCC#CI
inactive: [1] | [2] | [3] | [4] | [7] | [8] | [5]

C=CC1(C)OC(=O)N(c2cc(Cl)cc(Cl)c2)C1=O (stereo not given)
inactive: [1] | [2] | [20] | [15] | [3] | [10] | [17] | [18]
active: [16] 77.2 µM
